BAZ2B inh: inhibitors of human BAZ2B bromodomain; Q9UIF8; AlphaScreen BAZ2B-H3K14Ac peptide displacement; Potency, µM (highest dose often 114 µM), actives largely listed as inhibitors; 360,000 tested, 4.4% active; AID 504333; note: nearly all actives have a fitted effect of over 60% in size
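AlphaScreen luminescence quantifies BAZ2B engagement of H3K14Ac peptide; the protein and biotinylated peptide are both at 50 nM final, buffer PBS pH 7.4 with 0.01% Tween-20, all steps at room temperature.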
HP1b chromo inh: HP1-beta chromodomain-methylated histone interaction inhibition | 390,000 tested, 0.56% active | AlphaScreen HP1-beta / biotin-H3K9me3 peptide binding | Potency, µM (highest dose often 114 µM), usual class: inhibitors; note: nearly all actives have a fitted effect of over 70% in size
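HP1-beta protein (50 nM final) preincubated 30 min at room temperature with biotinylated H3(1-18)K9me3 peptide (50 nM) in PBS pH 7.4, 0.01% Tween-20, then compound added for 30 min. AlphaScreen streptavidin donor/nickel chelate acceptor beads (10 ug/mL final), 30 min dark, luminescence read.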
PI5P4K alpha inh: PI5P4K alpha (human) kinase inhibition | 330,000 tested, 1.2% active | max response, % | PI5P4Kalpha enzyme, ADP-Glo luminescence, 60 min; stronger effect = lower value | P48426; active = max response of -50% or lower; inconclusive = between -30% and -50%; inactive = -30% or higher; note: value at the top dose of about 77 µM
Target sequence (P48426 whole entry, looked up): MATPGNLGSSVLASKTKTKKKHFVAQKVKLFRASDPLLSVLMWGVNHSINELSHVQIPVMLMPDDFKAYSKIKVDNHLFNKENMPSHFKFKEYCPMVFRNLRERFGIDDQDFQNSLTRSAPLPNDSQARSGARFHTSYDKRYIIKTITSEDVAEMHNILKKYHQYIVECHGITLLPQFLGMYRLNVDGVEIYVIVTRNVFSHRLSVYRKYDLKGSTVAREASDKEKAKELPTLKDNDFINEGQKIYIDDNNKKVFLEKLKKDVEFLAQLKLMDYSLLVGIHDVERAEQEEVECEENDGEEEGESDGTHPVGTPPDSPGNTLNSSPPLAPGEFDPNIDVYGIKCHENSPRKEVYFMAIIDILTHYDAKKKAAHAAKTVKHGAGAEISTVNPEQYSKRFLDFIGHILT
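Enzyme plus substrate dispensed, test compounds pinned in, then ATP (5 microM final) added. After 60 min at RT, ADP-Glo reagent 1 for 45 min and reagent 2 for 30 min preceded luminescence imaging.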
JMJD2A Tudor inh: blocks the human JMJD2A Tudor domain | O75164 | AlphaScreen JMJD2A-Tudor / H3K4me3 peptide binding | Potency, µM (titrated, usually from 114 µM), usual class: inhibitors | 390,000 tested, 4.4% active | AID 504339; note: nearly all actives have a fitted effect of over 50% in size
PLK1 PBD inh: inhibitors of human PLK1 polo-box domain binding. P53350. Plk1 PBD binding of FITC phosphopeptide, fluorescence polarization. Potency, µM, actives largely listed as inhibitors. 360,000 tested, 2.8% active. AID 720504; note: series mostly up to about 57 µM; nearly all actives have a fitted effect of over 65% in size
G9a block: inhibitors of human histone lysine methyltransferase G9a | G9a H3K9 monomethylation, AlphaScreen, 2 h | Q96KQ7 | Potency, µM (highest dose often 102 µM), actives largely listed as inhibitors | 350,000 tested, 8.8% active | AID 504332; note: nearly all actives have a fitted effect of over 75% in size
Target sequence (Q96KQ7 913-1193 limits assumed): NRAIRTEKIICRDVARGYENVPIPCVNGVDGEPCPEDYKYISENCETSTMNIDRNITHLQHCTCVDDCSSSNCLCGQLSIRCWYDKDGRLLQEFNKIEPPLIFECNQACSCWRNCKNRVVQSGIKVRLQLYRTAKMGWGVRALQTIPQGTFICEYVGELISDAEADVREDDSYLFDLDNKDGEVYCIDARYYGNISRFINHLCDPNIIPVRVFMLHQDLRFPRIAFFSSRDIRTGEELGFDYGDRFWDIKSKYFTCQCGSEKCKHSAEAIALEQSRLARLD
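Methyltransferase reactions run at room temperature for 2 h (20 nM enzyme, 500 nM biotin-H3K9 peptide, 20 uM SAM) after a 15 min compound preincubation; product detected by AlphaScreen beads and anti-H3K9me1 antibody.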
A number is an active result; n = inactive; u = inconclusive; x = no result given; [ ] = dose if it differs, or a comment. The list is not random: actives were taken first. Their share in the collection is about 12%. Unless noted, calls come from the whole dose curve; as a rule, active = well fitted curve in the direction sought with a large enough effect; inconclusive = small, poorly fitted or top-dose-only effect, or another doubt; inactive = no such curve, though single readings can be large; an effect the other way counts as inactive or inconclusive.

SMILES	BAZ2B inh	HP1b chromo inh	PI5P4K alpha inh	JMJD2A Tudor inh	PLK1 PBD inh	G9a block
C[C@H](O)CN(C)C	x	x	x	x	x	n[12.7 µM]
O=[N+]([O-])c1ccc(/C=N/NC(=S)Nc2ccccc2C(F)(F)F)o1	u	u	u	n	u	20µM
CC(C)n1nnnc1SCC(=O)c1ccc2c(c1)OCCO2	n	n	n	n[11.4 µM]	30µM	n
COc1cc(C(=O)Nc2nc3ccc(S(C)(=O)=O)cc3s2)cc(OC)c1C	u	n	n	n	n	x
CC(=O)Nc1ccc(SC[C@H](C)CN2CC[C@H](O)CCC2=O)cc1	n	n	n	n	19µM	n[2.33 µM]
O=C(N/N=C/c1cc(Cl)cc(Cl)c1O)c1ccncc1	10µM	n	n	22µM	n	n
CC(=O)N(CCCCl)C(C#N)c1ccccc1 (stereo not drawn)	n	n	n	n	n	u
O=C(CNC(=O)c1ccc2c(c1)OCO2)N/N=C/c1cc(Br)ccc1O	n	n	n	u	n	79µM
CCOC(=O)CSc1c(-c2ccc(Cl)cc2)[nH]c2ccccc12	n	n	u	22µM	6µM	n
COc1cc(N=Nc2c(O)c3ccccc3[nH]c2=O)c(OC)cc1N=Nc1ccccc1	u	u	n	u	n	45µM
CCN(CC)S(=O)(=O)c1ccc2c(c1)N(CC(=O)NCCCN1CCN(c3cc(Cl)ccc3C)CC1)C(=O)CO2	n	n	x	u	x	n
O=c1cc(-c2ccc(O)c(-c3c(O)cc(O)c4c(=O)cc(-c5ccc(O)cc5)oc34)c2)oc2cc(O)cc(O)c12	n	n	-96	u	u	n
CCCC1(C(=O)OCC)NC(c2ccc(N(C)C)cc2)C2C(=O)N(c3ccc(OCC)cc3)C(=O)C21 (stereo not drawn)	u	n	n	u	n	50µM
Cc1c(C#N)c(N)nc2c3c(sc12)NC(=O)CC3c1ccc(Cl)cc1 (stereo not drawn)	n	n	n	n	n	n
O=C(c1ccccc1Cl)N1CCN(S(=O)(=O)c2cccs2)CC1	n	n	n	n	n	n
Cc1ccccc1S(=O)(=O)Cc1ccc(C(=O)NCc2ccco2)o1	n	n	n	15.8µM	23.8µM	n
O=C(O)c1c[nH]c2ccc([N+](=O)[O-])cc2c1=O	x	n	n	79µM	n	x
CCc1cccc(OCCN2CCCC2)c1	56.2µM	u	n	31.6µM	n	u
CCc1ccc[n+](-c2nc3ccccc3nc2C(=C=[N-])C#N)c1	n	n	n	n	n	u
CCc1nnc(NC(=O)c2c(-c3ccccc3)noc2C)s1	n	n	n	n	n	n
COC(=O)CN1CC(=O)N(c2ccccc2)C1=S	n	n	n	n	u	n
Cc1ccc(S(=O)(=O)N/N=C/c2ccc(O)cc2O)cc1[N+](=O)[O-]	n	n	n	n	u	45µM
COc1cc(/C=C2\C(=O)ON=C2c2ccc(Cl)cc2)ccc1O	x	u	n	u	u	x
CCNc1ncc2ncc(=O)n(C3CC3)c2n1	x	x	x	x	x	n[0.501 µM]
CN(C(=O)CC1C(=O)NCCN1Cc1ccc(F)c(F)c1)C1CCCCC1 (stereo not drawn)	n	n	n	n	n	45µM
SMILES	BAZ2B inh	HP1b chromo inh	PI5P4K alpha inh	JMJD2A Tudor inh	PLK1 PBD inh	G9a block
CC(=O)N1CCCc2cc(S(=O)(=O)N3CCC(C(=O)NCc4cccc(C)c4)CC3)ccc21	n	n	x	n	x	n
COc1ccccc1Nc1nc(NCC2CCCO2)c2ccccc2n1 (stereo not drawn)	n	n	u	50µM	u	n
O=C1/C(=C/c2ccccc2)SC(=S)N1N1C(=O)C2CC2C1=O (stereo not drawn)	n	n	n	n	n	25.1µM
COc1ccc2cc(C(c3nnnn3CCc3ccccc3)N3CCCC(C)C3)c(=O)[nH]c2c1 (stereo not drawn)	n	n	x	u	n	45µM
CCc1nnc(NC(=O)CN2CCN(Cc3cccc(OC)c3)CC2)s1	n	n	n	n	n	n
COc1cccc(NC(=O)c2cc(-c3ccco3)nc3ccccc23)c1	x	n	n	u	n	x
O=C(Nc1ccc(F)cc1)Nc1nnc(Cc2ccccc2F)s1	n	n	n	u	17µM	n
COCCN(CCOC)Cc1cc(=O)oc2cc(OC)ccc12	x	x	n	x	n	x
CCCCC(=O)NC(c1ccc(C(C)C)cc1)c1ccc2cccnc2c1O (stereo not drawn)	n	n	n	n	n	n
Cc1cc(C)cc(N2C(=O)CC(Sc3ccccc3C(=O)O)C2=O)c1 (stereo not drawn)	n	n	n	u	n	u
CCCCN(C(=O)c1ccc(-c2ccc(Cl)cc2)o1)c1c(N)n(CCC)c(=O)[nH]c1=O	n	n	n	n	u	8.9µM
Nc1nc(CN2CCN(c3ccc(F)cc3)CC2)nc(N2CCCc3ccccc32)n1	n	n	x	50µM	n	40µM
O=C(O)CN(CCN(CC(=O)O)CC(=O)O)CCN(CC(=O)O)CC(=O)O	x	x	x	x	x	n
Cc1ccc(N/N=C/c2ccc(N3CCOCC3)cc2)cc1C	u	79µM	n	40µM	n	2.5µM
O=C(NC(=S)Nc1ccc2c(c1)OCCO2)c1ccccc1	45µM	u	x	u	n	40µM
COc1ccc(O)c(C(=O)c2cnc3nc4ccccc4n3c2)c1	n	n	n	n	n	32µM
CCSc1nccc(-c2nn(-c3ccc(C)cc3)ccc2=O)n1	n	n	n	n	n	79.4µM
O=S(=O)(c1ccc2c(c1)OCCO2)N1CCN(S(=O)(=O)c2cccc[n+]2[O-])CC1	x	x	x	n	x	x
COC(=O)CC1C(=O)NCCN1C(=O)c1ccc(Cl)cc1 (stereo not drawn)	n	n	n	n	n	n
CCOC(=O)c1[nH]c(Cc2[nH]c(C(=O)OCC)c(C)c2CCC(=O)OC)c(CCC(=O)OC)c1C	u	n	x	39.8µM	n	39.8µM
COc1cccc2cc(C(=O)N3C(C)CCCC3C)c(=O)oc12 (stereo not drawn)	n	n	n	n	n	n
O=C(NCCn1cc(SCc2ccccc2Cl)c2ccccc21)c1cccs1	n	n	x	n	x	n
O=C(COC(=O)C12CC3CC(CC(Br)(C3)C1)C2)Nc1cccc(S(=O)(=O)N2CCOCC2)c1	x	n	n	n	n	x
CC(C)OC(=O)C1Cc2ccccc2CN1S(=O)(=O)c1cccs1 (stereo not drawn)	u	n	n	n	n	79.4µM
COc1ccc(N2CCN(C3CCCCC3NS(=O)(=O)c3ccc(Cl)cc3)CC2)cc1 (stereo not drawn)	10µM	n	n	u	n	x
CCN(CC)C(=O)c1sc(NC(=O)Cc2cccs2)c(C#N)c1C	n	n	x	n	n	n

High-throughput results from PubChem.
